# Experimental data: PubChem BioAssay (NCATS)
# Records with an inconclusive call do not appear. Entries that show only a call come without a potency. Calls of active or inactive are those of the source. Unless noted, calls come from the whole dose curve; as a rule, active = well fitted curve in the direction sought with a large enough effect; inconclusive = small, poorly fitted or top-dose-only effect, or another doubt; inactive = no such curve, though single readings can be large; an effect the other way counts as inactive or inconclusive.
# Assays:
# [1] = target: Cytochrome P450 1A2 (Homo sapiens) (UniProt P05177); assay: p450-cyp1a2 (AID 410; calls by dose curve; note: potency is the fitted concentration of half-maximal effect)
# In short: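 O-Demethylation of luciferin 6' methyl ether by human CYP1A2 is monitored as luciferase luminescence. Substrate sits at Km (100uM); enzyme is 20nM. Values are scaled to 57 uM furafylline as maximal inhibition.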
# [2] = target: Glucocorticoid receptor (Homo sapiens) (UniProt P04150); assay: GR-GFP Redistribution (AID 450;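 active = compounds whose dose series gives a full or clear partial fitted curve of increased nuclear translocation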; note: potency is the fitted concentration of half-maximal effect); conditions: U2OS GR-GFP nuclear translocation, laser cytometry, 2 h
# [3] = target: Glucocorticoid receptor (Homo sapiens) (UniProt P04150); assay: GR-EFC Redistribution (AID 451; calls by dose curve; note: potency is the fitted concentration of half-maximal effect); conditions: CHO-K1 GR-EFC translocation, beta-gal luminescence, 2 h
# In short: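 CHO-K1 cells stably expressing nuclear-localized β-gal enzyme acceptor and GR fused C-terminally to the enzyme donor fragment; ligand-driven nuclear translocation restores β-gal by complementation. Compounds titrated up to 46 uM final, 2 h at 37 °C; luminescence read.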
# [4] = target: Mitogen-activated protein kinase 10 (Mus musculus) (UniProt Q61831); assay: JNK3 AlphaScreen Assay (AID 530; active = well fitted curve in either direction with a large enough effect, not every such curve was filed as active;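 note: kinase came from lysate of stimulated human HepG2 cells; signal reports phosphorylation of biotinylated GST-cJun 1-79 at Ser73 with 10 µM ATP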)
# In short: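 Phosphorylation of biotinylated GST-cJun(1-79) at Ser73 is measured by AlphaScreen proximity luminescence. Enzyme is JNK3 in HepG2 lysates activated with interleukin-1beta and tumor necrosis factor alpha; ATP is 10 uM final.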
# [5] = target: Cytochrome P450 2D6 (Homo sapiens) (UniProt P10635); assay: qHTS Assay for Inhibitors and Substrates of Cytochrome P450 2D6 (AID 891); note: potency is the fitted concentration of half-maximal effect; nearly all actives have a fitted effect of over 60% in size
# In short: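 Luminescent read-out of luciferin formed by 5 nM human CYP2D6 demethylating 30 uM Luciferin-ME EGE (Km level) over 60 min at room temperature after NADPH regeneration addition. Data normalized to full inhibition by 1.43 uM quinidine.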
# [6] = qHTS Assay for Lipid Storage Modulators (AID 1519; calls by dose curve); conditions: Drosophila S3 cells, BODIPY lipid droplet/cell ratio, laser cytometry, cells loaded with oleic acid
# In short: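 Cells seeded at 5,000 per well were treated with compounds over a concentration series and loaded with oleic acid (400 uM, as added). Lipid droplet fluorescence (488 nm excitation, 500-530 nm channel) was read by laser-scanning cytometry and normalized to 20 uM Triacsin C.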
# [7] = target: Ubiquitin carboxyl-terminal hydrolase 1 (Homo sapiens) (UniProt O94782); assay: Inhibitors of USP1/UAF1: Pilot qHTS (AID 504865);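 note: rhodamine fluorescence freed from ubiquitin-rhodamine substrate followed over time; top concentration of the series differs between compounds; nearly all actives have a fitted effect of over 35% in size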
# In short: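 USP1/UAF1 complex (1nM) preincubated with compound 15 min at room temperature, then Ub-Rho substrate (150nM final) added. Fluorescence read kinetically at 480/540 nm, 6 reads every 60 seconds. Buffer: 50mM HEPES pH 7.8, 0.5mM EDTA, 0.1 mg/ml BSA, 1mM TCEP, 0.01% Tween-20.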
# [8] = target: DNA dC->dU-editing enzyme APOBEC-3G (Homo sapiens) (UniProt Q9HC16); assay: qHTS for inhibitors of Vif-A3G interactions: Validation (AID 588379)
# In short: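 Yellow fluorescence (Ex 488, Em 500-530) of Vif-coexpressing HeLa A3G-eYFP cells, scanned by Acumen cytometer, reports blocked A3G degradation. Cells plated at 700/well overnight at 37 deg C before compound addition, then a further overnight compound incubation at 37 deg C.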
# [9] = system: Zika virus NS2B-NS3 protease; assay: Primary screen GU AMC qHTS for Zika virus inhibitors (AID 1347154); note: nearly all actives have a fitted effect of over 70% in size
# In short: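 Unlinked Zika NS2B hydrophilic domain/NS3 protease domain noncovalent complex (25 nM final) in 10 mM Tris-HCl pH 8.0, 0.01% Tween 20, with AMC peptide substrate. Fluorescence (ex 340, em 450 nm) change over 15 min, room temperature; percent inhibition fitted to 4-parameter Hill equation.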
# [10] = Counterscreen qHTS for small molecule stabilizers of the endoplasmic reticulum resident proteome: GLuc-NoTag assay (AID 1508627); note: potency is the fitted concentration of half-maximal effect
# In short: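 Secreted GLuc lacking the SERCaMP modification is measured in SH-SY5Y cells exposed to compound for 19 h and then to thapsigargin (100 nM, 4 h) to deplete ER calcium; hits retested at 11 concentrations, up to 76.6 uM.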
# [11] = Confirmatory qHTS for small molecule stabilizers of the endoplasmic reticulum resident proteome: Secreted ER Calcium Modulated Protein (SERCaMP) assay (AID 1508628); note: potency is the fitted concentration of half-maximal effect; nearly all actives have a fitted effect of over 40% in size
# In short: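 Reporter secretion upon ER calcium depletion (100 nM thapsigargin, 4 h, 37C) is measured as medium luminescence with coelenterazine, after 16 h compound pretreatment of SH-SY5Y-GLuc-SERCaMP cells; primary at three concentrations up to 38.3 uM, follow-up at 11 (up to 76.6 uM).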
# [12] = Cell Viability qHTS for small molecule stabilizers of the endoplasmic reticulum resident proteome (AID 1508629); conditions: cell viability counter-screen, 100 nM thapsigargin for final 4 h;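 note: human SH-SY5Y neuroblastoma cells carrying the GLuc-SERCaMP reporter; compound exposure about 46 h in total before the viability read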
# [13] = target: 3',5'-cyclic-AMP phosphodiesterase 4B (Homo sapiens) (UniProt Q07343); assay: qHTS Assay for Inhibitors of PDE-IV (AID 607; active = well fitted activation curve with a large enough effect in the main read-out, with a control signal flat, not every such curve was filed as active)
# In short: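 Cell-based read-out of cAMP via a modified cyclic nucleotide-gated channel and membrane potential dye (535/590 nm) in HEK293 cells expressing PDE4 endogenously. Compounds tested up to 22.9 uM final; 100 uM RO 20-1724 reference.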
# [14] = target: Luciferin 4-monooxygenase (Photinus pyralis) (UniProt P08659); assay: Biochemical firefly luciferase enzyme assay for NPC (AID 624030);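 note: purified P. pyralis luciferase at 10 nM with luciferin and ATP substrate; nearly all actives have a fitted effect of over 70% in size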
# In short: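 Counter-screen for direct inhibition of the luciferase enzyme by approved-drug library compounds, run at 10 nM enzyme in 50 mM Tris acetate (final). Luminescence was read within 5 min of enzyme-buffer addition and normalized to PTC124 versus DMSO (0%).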
# [15] = Primary qHTS for small molecule stabilizers of the endoplasmic reticulum resident proteome: Secreted ER Calcium Modulated Protein (SERCaMP) assay (AID 1508630)
# In short: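 The SH-SY5Y reporter protocol was run at 3 concentrations up to 38.3 uM (primary) or 11 concentrations (follow-up): 16 h compound, 100 nM thapsigargin for 4 h, then extracellular luciferase luminescence.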
# [16] = target: Cytochrome P450 2C9 (Homo sapiens) (UniProt P11712); assay: qHTS Assay for Inhibitors and Substrates of Cytochrome P450 2C9 (AID 883); note: potency is the fitted concentration of half-maximal effect; nearly all actives have a fitted effect of over 60% in size
# In short: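 A luminogenic readout tracked human CYP2C9 (10nM) converting deoxyluciferin (100uM, at KM) in 25mM KPO4 during 60 min at 37C with regenerated NADPH. Values normalized to 57uM sulphaphenazole as complete inhibition.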
# Glucocorticoid receptor (Homo sapiens), sequence (P04150 whole entry, looked up, the tested form may be a part): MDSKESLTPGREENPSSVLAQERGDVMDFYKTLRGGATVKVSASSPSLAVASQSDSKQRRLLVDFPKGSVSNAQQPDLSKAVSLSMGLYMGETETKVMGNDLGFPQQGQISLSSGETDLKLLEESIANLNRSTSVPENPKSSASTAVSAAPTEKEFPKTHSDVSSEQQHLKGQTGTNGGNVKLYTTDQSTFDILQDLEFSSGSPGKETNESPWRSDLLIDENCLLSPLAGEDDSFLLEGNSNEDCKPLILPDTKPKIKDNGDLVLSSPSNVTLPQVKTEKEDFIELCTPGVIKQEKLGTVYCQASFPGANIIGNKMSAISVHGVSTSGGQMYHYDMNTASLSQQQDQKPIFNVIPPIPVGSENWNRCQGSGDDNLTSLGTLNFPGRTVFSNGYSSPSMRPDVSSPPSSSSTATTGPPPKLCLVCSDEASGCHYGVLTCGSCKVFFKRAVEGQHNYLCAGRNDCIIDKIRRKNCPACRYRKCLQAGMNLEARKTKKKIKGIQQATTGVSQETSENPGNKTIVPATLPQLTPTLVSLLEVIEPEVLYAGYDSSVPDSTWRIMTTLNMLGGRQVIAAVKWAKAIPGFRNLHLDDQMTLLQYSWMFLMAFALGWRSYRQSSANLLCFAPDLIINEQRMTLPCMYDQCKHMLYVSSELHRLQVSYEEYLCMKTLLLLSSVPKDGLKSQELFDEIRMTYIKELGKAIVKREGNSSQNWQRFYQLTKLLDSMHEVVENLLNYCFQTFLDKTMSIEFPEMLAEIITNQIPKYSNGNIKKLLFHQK
# DNA dC->dU-editing enzyme APOBEC-3G (Homo sapiens), sequence (Q9HC16 whole entry, looked up): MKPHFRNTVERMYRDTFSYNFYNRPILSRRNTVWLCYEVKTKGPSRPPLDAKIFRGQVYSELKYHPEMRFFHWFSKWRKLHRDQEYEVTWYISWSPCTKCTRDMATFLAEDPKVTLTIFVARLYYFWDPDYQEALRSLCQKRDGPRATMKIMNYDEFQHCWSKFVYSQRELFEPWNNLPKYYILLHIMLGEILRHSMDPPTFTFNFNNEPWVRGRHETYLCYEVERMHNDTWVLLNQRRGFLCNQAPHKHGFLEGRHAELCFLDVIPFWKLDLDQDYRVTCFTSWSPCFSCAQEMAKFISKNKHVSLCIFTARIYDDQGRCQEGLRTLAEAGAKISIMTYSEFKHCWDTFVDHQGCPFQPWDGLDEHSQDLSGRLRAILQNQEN
# Ubiquitin carboxyl-terminal hydrolase 1 (Homo sapiens), sequence (O94782 whole entry, looked up): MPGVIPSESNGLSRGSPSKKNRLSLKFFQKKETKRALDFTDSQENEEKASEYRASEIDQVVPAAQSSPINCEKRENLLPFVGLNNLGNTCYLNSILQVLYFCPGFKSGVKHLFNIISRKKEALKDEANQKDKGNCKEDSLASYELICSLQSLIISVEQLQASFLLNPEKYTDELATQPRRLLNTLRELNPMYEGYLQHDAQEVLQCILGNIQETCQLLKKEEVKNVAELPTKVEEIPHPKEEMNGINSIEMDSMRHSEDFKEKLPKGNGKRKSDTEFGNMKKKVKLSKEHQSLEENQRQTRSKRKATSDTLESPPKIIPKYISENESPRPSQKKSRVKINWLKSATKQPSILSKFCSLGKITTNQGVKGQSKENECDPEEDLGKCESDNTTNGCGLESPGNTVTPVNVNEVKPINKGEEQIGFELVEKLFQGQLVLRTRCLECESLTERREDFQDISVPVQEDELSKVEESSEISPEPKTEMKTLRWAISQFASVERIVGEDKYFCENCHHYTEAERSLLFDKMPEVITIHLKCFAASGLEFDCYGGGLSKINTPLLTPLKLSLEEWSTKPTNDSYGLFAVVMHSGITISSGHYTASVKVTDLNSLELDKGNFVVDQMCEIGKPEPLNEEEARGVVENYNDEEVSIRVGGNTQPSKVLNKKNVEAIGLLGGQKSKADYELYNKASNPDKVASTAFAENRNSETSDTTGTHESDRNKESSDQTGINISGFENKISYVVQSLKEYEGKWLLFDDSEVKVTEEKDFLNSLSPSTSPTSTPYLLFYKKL
# Cytochrome P450 2C9 (Homo sapiens), sequence (P11712 whole entry, looked up): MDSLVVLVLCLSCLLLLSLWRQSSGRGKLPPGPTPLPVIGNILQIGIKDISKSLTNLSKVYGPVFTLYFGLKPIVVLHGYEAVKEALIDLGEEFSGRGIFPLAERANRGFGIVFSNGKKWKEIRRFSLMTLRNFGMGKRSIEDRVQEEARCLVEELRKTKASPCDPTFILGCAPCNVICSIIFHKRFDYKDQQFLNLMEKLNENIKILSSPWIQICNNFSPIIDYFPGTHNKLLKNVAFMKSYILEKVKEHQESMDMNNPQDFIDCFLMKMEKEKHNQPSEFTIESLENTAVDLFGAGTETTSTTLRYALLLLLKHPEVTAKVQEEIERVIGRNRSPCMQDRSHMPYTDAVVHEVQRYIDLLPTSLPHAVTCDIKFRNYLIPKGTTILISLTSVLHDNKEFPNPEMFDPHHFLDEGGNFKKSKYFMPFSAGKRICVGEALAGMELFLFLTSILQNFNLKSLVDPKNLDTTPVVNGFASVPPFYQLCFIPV
# 3',5'-cyclic-AMP phosphodiesterase 4B (Homo sapiens), sequence (Q07343 whole entry, looked up): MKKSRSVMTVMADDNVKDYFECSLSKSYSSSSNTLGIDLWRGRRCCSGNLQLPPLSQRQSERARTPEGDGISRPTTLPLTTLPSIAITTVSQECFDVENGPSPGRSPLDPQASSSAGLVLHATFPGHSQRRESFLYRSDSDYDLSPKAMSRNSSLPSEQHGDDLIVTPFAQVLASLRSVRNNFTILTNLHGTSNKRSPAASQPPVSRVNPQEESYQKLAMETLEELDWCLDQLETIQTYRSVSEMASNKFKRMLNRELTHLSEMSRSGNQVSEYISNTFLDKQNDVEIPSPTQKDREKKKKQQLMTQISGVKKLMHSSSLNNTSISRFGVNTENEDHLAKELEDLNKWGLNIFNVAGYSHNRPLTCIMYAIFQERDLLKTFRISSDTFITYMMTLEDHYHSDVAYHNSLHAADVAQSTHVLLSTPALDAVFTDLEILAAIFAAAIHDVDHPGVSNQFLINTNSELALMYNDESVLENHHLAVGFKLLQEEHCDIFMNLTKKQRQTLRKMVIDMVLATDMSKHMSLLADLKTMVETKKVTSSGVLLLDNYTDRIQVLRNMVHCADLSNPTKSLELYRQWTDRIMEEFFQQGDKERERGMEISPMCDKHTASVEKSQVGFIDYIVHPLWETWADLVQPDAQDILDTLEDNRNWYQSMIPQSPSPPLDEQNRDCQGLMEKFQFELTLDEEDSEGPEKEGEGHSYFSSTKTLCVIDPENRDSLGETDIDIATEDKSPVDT
# Cytochrome P450 1A2 (Homo sapiens), sequence (P05177 whole entry, looked up): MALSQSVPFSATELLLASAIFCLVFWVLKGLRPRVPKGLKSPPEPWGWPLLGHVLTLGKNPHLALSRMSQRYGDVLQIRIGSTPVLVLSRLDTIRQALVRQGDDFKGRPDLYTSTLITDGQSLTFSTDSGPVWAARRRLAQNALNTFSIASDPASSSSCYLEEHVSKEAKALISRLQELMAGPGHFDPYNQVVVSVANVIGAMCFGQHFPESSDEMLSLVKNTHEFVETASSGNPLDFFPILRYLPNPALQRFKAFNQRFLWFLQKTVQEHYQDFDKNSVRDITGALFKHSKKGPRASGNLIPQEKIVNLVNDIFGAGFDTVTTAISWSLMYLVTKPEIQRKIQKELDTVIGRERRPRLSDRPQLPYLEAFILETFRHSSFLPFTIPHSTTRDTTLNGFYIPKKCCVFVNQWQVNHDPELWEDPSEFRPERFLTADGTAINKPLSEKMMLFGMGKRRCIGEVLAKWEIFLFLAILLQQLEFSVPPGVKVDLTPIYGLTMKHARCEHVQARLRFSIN
# Cytochrome P450 2D6 (Homo sapiens), sequence (P10635 whole entry, looked up): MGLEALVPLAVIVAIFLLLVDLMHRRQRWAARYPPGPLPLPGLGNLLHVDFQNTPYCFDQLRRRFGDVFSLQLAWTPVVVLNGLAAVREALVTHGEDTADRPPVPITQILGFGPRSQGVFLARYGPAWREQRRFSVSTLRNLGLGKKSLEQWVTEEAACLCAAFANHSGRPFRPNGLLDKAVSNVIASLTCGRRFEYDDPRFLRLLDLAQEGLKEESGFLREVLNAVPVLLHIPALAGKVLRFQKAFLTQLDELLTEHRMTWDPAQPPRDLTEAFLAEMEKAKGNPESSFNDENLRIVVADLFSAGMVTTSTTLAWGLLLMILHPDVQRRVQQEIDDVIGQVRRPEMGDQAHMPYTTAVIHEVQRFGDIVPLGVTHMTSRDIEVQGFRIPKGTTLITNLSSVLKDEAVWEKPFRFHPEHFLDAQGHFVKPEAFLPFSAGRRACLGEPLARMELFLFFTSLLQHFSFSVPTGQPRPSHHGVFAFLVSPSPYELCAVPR
# Luciferin 4-monooxygenase (Photinus pyralis), sequence (P08659 whole entry, looked up): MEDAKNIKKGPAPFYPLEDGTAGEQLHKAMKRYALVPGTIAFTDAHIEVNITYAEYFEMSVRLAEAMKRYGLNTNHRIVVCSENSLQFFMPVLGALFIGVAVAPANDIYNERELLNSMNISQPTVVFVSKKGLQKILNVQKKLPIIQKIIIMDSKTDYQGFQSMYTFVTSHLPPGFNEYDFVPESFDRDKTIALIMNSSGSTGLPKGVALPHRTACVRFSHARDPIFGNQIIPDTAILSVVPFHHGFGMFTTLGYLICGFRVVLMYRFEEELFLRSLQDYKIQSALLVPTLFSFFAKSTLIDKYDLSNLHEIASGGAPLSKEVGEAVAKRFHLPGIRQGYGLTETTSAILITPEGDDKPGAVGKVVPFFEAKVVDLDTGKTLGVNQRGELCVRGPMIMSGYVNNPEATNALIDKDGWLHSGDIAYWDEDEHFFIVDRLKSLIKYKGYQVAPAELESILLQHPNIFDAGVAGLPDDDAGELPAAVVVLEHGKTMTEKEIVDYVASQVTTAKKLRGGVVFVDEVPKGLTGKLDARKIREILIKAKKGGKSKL
molecule,measurement,setting,value
C[C@@H](C(=O)OC1C[C@H]2CC[C@@H](C1)N2C)c1ccc(Br)cc1 (stereo partly specified),Potency,[1],39.8 µM (active)
same,Potency,[2],> 46 µM (inactive)
same,Potency,[3],> 46 µM (inactive)
same,outcome,[4],inactive
same,Potency,[5],3.98 µM (active)
same,"activity change, negative = inhibition",[6]; at 57.5 µM (top of the series),2.43% (inactive)
same,max response,[6]; measured here: cell count channel max response,12.6%
same,max response,[6]; measured here: lipid channel max response,16.9%
same,Potency,[7],inactive
same,Potency,[8],inactive
same,Potency,[9],inactive
same,Potency,[10],inactive
same,Potency,[11],31.6 µM (active)
same,max response,[12],-11% (inactive)
C[C@H]1C[C@H](C)C(=O)[C@@H]([C@H](O)CC2CC(=O)NC(=O)C2)C1,outcome,[4],inactive
same,Potency,[13],inactive
same,Potency,[8],inactive
same,Potency,[14],inactive
same,Potency,[9],inactive
same,Potency,[10],1.58 µM (active)
same,Potency,[11],0.282 µM (active)
C[C@H](NC(=O)[C@@H](N)Cc1ccc(O)cc1)C(=O)N[C@@H](Cc1ccccc1)C(=O)NCC(=O)N[C@@H](Cc1ccc(O)cc1)C(=O)N1CCC[C@H]1C(=O)N[C@@H](CO)C(N)=O,"activity change, negative = inhibition",[9],8.07% [at 6.83 µM] (inactive)
same,"activity change, negative = inhibition",[15],-16.9% [at 3.88 µM] (inactive)
C=CCN1C[C@H](C)N([C@H](c2ccc(C(=O)N(CC)CC)cc2)c2cccc(O)c2)C[C@H]1C,Potency,[2],> 46 µM (inactive)
same,Potency,[3],> 46 µM (inactive)
same,outcome,[4],inactive
same,Potency,[16],3.98 µM (active)
same,Potency,[7],inactive
same,Potency,[8],inactive
same,Potency,[9],inactive
same,max response,[12],8.89% (inactive)
C=C1C(=O)O[C@@H]2C[C@@H](C)[C@@H]3C=CC(=O)[C@@]3(C)[C@@H](O)[C@H]12,Potency,[9],inactive
same,Potency,[15],inactive
C[C@@H]1O[C@H](C[N+](C)(C)C)C[C@@H]1O,Potency,[9],inactive
same,Potency,[15],inactive
H-YPFVEPI-OH,"activity change, negative = inhibition",[9],-10.5% [at 6.83 µM] (inactive)
same,"activity change, negative = inhibition",[15],-11.8% [at 3.88 µM] (inactive)
CCCC[C@H]1C(=O)O[C@H](C)[C@H](NC(=O)c2cccc(NC=O)c2OC)C(=O)O[C@@H](C)[C@@H]1OC(=O)CC(C)C,Potency,[9],inactive
same,Potency,[15],inactive
N#Cc1c(Oc2cccc(OS(=O)(=O)CCCC(F)(F)F)c2)cccc1C(F)(F)F,Potency,[9],inactive
same,Potency,[15],inactive
